Bioassay records: PubChem BioAssay, National Center for Advancing Translational Sciences (NCATS)
Pol iota inh – qHTS for Inhibitors of Polymerase Iota; Pol iota fluorescent replication assay, 10 min; 1% of 390,000 active; Potency, µM (doses to about 115 µM), inactives show at the highest dose activity, negative = inhibition, actives largely listed as inhibitors; further: potency means the concentration at half of the fitted maximal effect
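Pol iota at 10 nM preincubated 15 min with compounds at room temperature; reaction started with fluorescent substrate, 50 nM final. Fluorescence read kinetically at 0 and 10 min; buffer-only wells as negative control.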
POLB inh – qHTS Assay for Inhibitors of DNA Polymerase Beta. P06746. Pol beta primer extension/strand displacement, fluorescence kinetic. Potency, µM (titrated, usually from 114 µM), for the others: at the top dose activity change, negative = inhibition, hits mostly inhibitors. 1.3% of 340,000 active. AID 485314, 2010; further: potency means the concentration at half of the fitted maximal effect; on the % scale 0 is the no-effect control and ±100 the full control effect
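Kinetic readout of DNA synthesis with strand displacement by Pol beta. Compound and 10 nM enzyme sit 15 min at room temperature; 50 nM substrate starts the reaction, read immediately and at 10 min.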
WRN helicase inh – qHTS for Inhibitors of WRN Helicase; Bifunctional 3'-5' exonuclease/ATP-dependent helicase WRN (Homo sapiens), Q14191; WRN helicase unwinding, fluorescent forked duplex, kinetic; Potency, µM (top dose mostly 114 µM), inactives show at the highest dose activity change, negative = inhibition, actives largely listed as inhibitors; 0.46% of 360,000 active; further: potency means the concentration at half of the fitted maximal effect; on the % scale 0 is the no-effect control and ±100 the full control effect; nearly all actives have a fitted effect of over 55% in size
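Enzyme (20 nM final) and test compound sit together 15 min at room temperature before substrate addition. Substrate is a single-forked duplex oligonucleotide (100 nM) labelled with fluorophore and quencher, with 2 mM ATP; helicase unwinding raises red fluorescence, read kinetically.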
Pol kappa inh-1 – qHTS for Inhibitors of Polymerase Kappa; AID 588579, 2011; purified Pol kappa, fluorescent DNA synthesis assay, 10 min; Potency, µM (highest dose often 107 µM), for the others: at the top dose activity, negative = inhibition, hits mostly inhibitors; 0.53% of 400,000 active; further: potency means the concentration at half of the fitted maximal effect; on the % scale 0 is the no-effect control and ±100 the full control effect
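50 nM final substrate added after 15 min RT preincubation of 10 nM Pol kappa with compound; fluorescence read at 0 and 10 min.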
FEN1 inhibitor – qHTS Assay for the Inhibitors of Human Flap endonuclease 1 (FEN1); Recombinant FEN1 flap cleavage, fluorescence, 15 min; P39748; Potency, µM (series often up to 114 µM), for inactives: at the highest dose activity change, negative = inhibition, most hits filed as inhibitors; 0.35% of 390,000 active; further: potency means the concentration at half of the fitted maximal effect; on the % scale 0 is the no-effect control and ±100 the full control effect; nearly all actives have a fitted effect of over 65% in size
Target sequence (P39748 whole entry, looked up): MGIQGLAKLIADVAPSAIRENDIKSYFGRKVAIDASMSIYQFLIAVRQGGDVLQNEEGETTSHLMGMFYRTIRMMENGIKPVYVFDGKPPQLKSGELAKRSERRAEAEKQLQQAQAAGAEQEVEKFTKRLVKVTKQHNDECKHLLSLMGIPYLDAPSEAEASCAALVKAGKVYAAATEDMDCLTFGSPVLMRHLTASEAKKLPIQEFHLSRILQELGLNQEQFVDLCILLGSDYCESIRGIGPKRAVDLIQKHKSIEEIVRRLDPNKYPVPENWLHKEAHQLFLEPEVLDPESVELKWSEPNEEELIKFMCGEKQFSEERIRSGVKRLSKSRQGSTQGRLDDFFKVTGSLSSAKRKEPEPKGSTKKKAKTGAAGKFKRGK
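In this screen, 50 nM flap DNA substrate was added to 10 nM FEN1 pretreated with compound for 15 min at room temperature; cleavage was followed with reads at 0 and 15 min, and Hill fitting gave concentration–response parameters.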
Pol eta inh-1 – qHTS for Inhibitors of Polymerase Eta. DNA polymerase eta (Homo sapiens), Q9Y253. Potency, µM (titrated, usually from 114 µM), for the others: at the highest dose activity change, negative = inhibition, actives largely listed as inhibitors. 1.2% of 390,000 active. AID 588591, 2011. recombinant Pol eta, fluorescent DNA replication assay; further: potency means the concentration at half of the fitted maximal effect; on the % scale 0 is the no-effect control and ±100 the full control effect
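Pol eta at 10 nM preincubated with compounds 15 min at room temperature; reaction started with fluorescent substrate (50 nM final) and read kinetically at 0 and 10 min.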
GALK confirm – Confirmation Assay for Inhibitors of Human Galactokinase (GALK) | purified GALK, Kinase-Glo ATP depletion luminescence | 70% of 150 active | AID 2015, 2009 | Potency, µM (titrated, usually from 115 µM), for inactives: top-dose activity, negative = inhibition, most hits filed as inhibitors | shares compounds with Pol eta inh-1
GALK redox cs – Confirmatory Assay for Inhibitors of Human Galactokinase (GALK): Phenol-HRP redox assay counterscreen; shares compounds with Pol eta inh-1; Phenol red-HRP H2O2 redox cycling, absorbance 600 nm; Potency, µM (titrated, usually from 115 µM), for the others: at the highest dose activity change, negative = H2O2 signal, hits mostly inhibitors; 40% of 150 active
HEK293 viability – Secondary Assay for Inhibitors of Human Galactokinase (GALK): HEK-293 Cell Viability Assay | shares compounds with Pol eta inh-1 | HEK-293 viability, ATP luminescence (CellTiter-Glo), 24/48 h | Potency, µM (doses to about 46.1 µM), for the others: at the highest dose activity change, negative = cytotoxicity, usual class: inhibitors | 10% of 170 active | AID 2547, 2010; further: potency means the concentration at half of the fitted maximal effect; on the % scale 0 is the no-effect control and ±100 the full control effect
Pol kappa inh-2 – qHTS for Inhibitors of Polymerase Kappa: Confirmatory Assay for Cherry-picked Compounds | shares compounds with Pol eta inh-1 | purified Pol-kappa, fluorescent strand-displacement substrate | Potency, µM, actives largely listed as inhibitors | 76% of 920 active; further: potency means the concentration at half of the fitted maximal effect
Pol eta inh-2 – qHTS for Inhibitors of Polymerase Eta: Confirmatory Assay for Cherry-picked Compounds; shares compounds with Pol eta inh-1; Pol eta primer extension, TAMRA/BHQ fluorescence, 10 min; Potency, µM, most hits filed as inhibitors; 64% of 2,600 active; further: potency means the concentration at half of the fitted maximal effect
An asterisk follows results filed as active; ? = inconclusive; nt = no result given; [ ] = remark or other dose. In the library only some 2.4% were active in any assay of this set; here they are far more common. The call rests on the fitted dose curve; in most records, active means well fitted curve in the direction sought with a large enough effect; inconclusive means small, poorly fitted or top-dose-only effect, or another doubt; inactive means no such curve, though single readings can be large; an effect the other way counts as inactive or inconclusive.

SMILES	Pol iota inh	POLB inh	WRN helicase inh	Pol kappa inh-1	FEN1 inhibitor	Pol eta inh-1	Pol eta inh-2	others
Cc1cc(C(=O)C(=O)Nc2nnc(C(C)C)s2)c(C)n1-c1ccccc1	11%	12%	nt	-4%	-8%	40µM*	?	Pol kappa inh-2=21*
CCOC(=O)C1CCN(c2nc(N)c3c(N)nc(SCC(=O)O)cc3c2C#N)CC1	25µM*	28µM*	45µM*	35µM*	45µM*	7.1µM*	nt	GALK confirm=67µM*;GALK redox cs=19µM*;HEK293 viability=-14%
COc1ccc(C(CC(=O)N2CCOCC2)c2c(OC)cc(OC)c3ccc(=O)oc23)cc1 (stereo not drawn)	?	?	-4%[11.6 µM]	?	2%	?	nt
Cc1nc(Nc2nc3ccccc3o2)nc2c1C(=O)CC(C)(C)C2	nt	nt	nt	nt	nt	nt	nt	HEK293 viability=-6%
O=C1C=CC(=O)N1c1cccc2cccnc12	?	nt	?	89µM*	-5%	28µM*	76*	Pol kappa inh-2=?
O=[N+]([O-])c1cccc(-c2nc3ccc([N+](=O)[O-])cc3[nH]2)c1	-16%	-1%	-12%	-8%	?	?	nt
O=C(O)c1cc(S(=O)(=O)O)cc(Nc2c3ccccc3nc3ccccc23)c1O	?	-7%	-23%[11.6 µM]	?	-21%	22µM*	30*	Pol kappa inh-2=17*
CCc1ccc(NCCC(=O)c2ccc(Cl)cc2)cc1	4%	26%	-2%	-1%	-4%	4%	nt
CC(C)Cc1nn2c(=O)cc(COc3ccc(NC(=O)c4ccco4)cc3)nc2s1	-21%	0%	-9%	-3%	-16%	-5%	nt
CCOc1ccc(NC(=O)c2cnn(-c3ccc(C)c(C)c3)c2C2CCN(C(=O)OC(C)(C)C)CC2)cc1	21%	15%	nt	-5%	?	-16%	nt
COc1cc(/C=C/c2ccc3cccc([N+](=O)[O-])c3n2)ccc1OCC(=O)O	?	?	-20%[11.6 µM]	?	-7%	20µM*	76*	Pol kappa inh-2=?
COc1ccccc1NS(=O)(=O)c1cc(NC(=O)CNC(=O)c2ccccc2)ccc1C	0%	25%	-29%	-16%	-3%	-14%	nt
CCOC(=O)c1c(C)[nH]c(C)c1S(=O)(=O)N1CCCC(C(=O)N2CCN(c3ccc(Cl)cc3)CC2)C1 (stereo not drawn)	8%	15%	nt	-6%[60.1 µM]	-6%	-14%	nt
